Active and inactive are the calls of the source. Unless noted, no rule for the calls is given here.
Legend:
[1] = tested on: Wnt5a (protein binding on small-molecule microarray); experiment: Wnt5a binders on small-molecule microarray, primary screen, biophysical, 635/667 nm fluorescence (AID 1142); conditions: 635 nm fluorescence, higher = more signal;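 also: fluorescence read at 667 nm with signal to noise per printed feature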
[2] = cell viability in Huh7 cells, primary screen, cytotoxicity control for HCV replication inhibitor project, CellTiter-Glo luminescence, basal, 48 h (AID 1143); conditions: Huh7 HCV replicon, higher = more signal, called active from +8 up or from −8 down;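 also: Huh7 hepatoma cells carrying a hepatitis C replication reporter with no stimulus; test concentration not given here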
[3] = P. aeruginosa biofilm formation inhibitors, primary screen, PAO1 strain, BacTiter-Glo luminescence, LB-PBS (AID 1144); conditions: 12 h, higher = more signal
[4] = CREB reporter modulators without forskolin, primary screen, cell-based, PC12, CRE-LacZ reporter, unstimulated (AID 1145); conditions: no forskolin, luminescence, 4.5 h, higher = more signal, called active from +8 up or from −8 down
[5] = CREB reporter modulators under forskolin, primary screen, cell-based, PC12, CRE-LacZ reporter, forskolin-stimulated (AID 1146); conditions: luminescence, 4.5 h, higher = more signal, called active from +8 up or from −8 down;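 also: PC12 cells with 6xCRE LacZ reporter stimulated by forskolin 10 µM; beta-galactosidase reporter signal reflecting CREB driven transcription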
[6] = target: Streptavidin (Streptomyces avidinii) (UniProt P22629); experiment: streptavidin binders on small-molecule microarray, primary screen, artefact control for SMM compound annotation, biophysical, 635/667 nm fluorescence (AID 1147); conditions: streptavidin binding, higher = more signal;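 also: signal reflects streptavidin binding to arrayed compounds as a control protein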
[7] = small-molecule binders of probe aInhba, primary screen, biochemical, small-molecule microarray, 635/667 nm fluorescence (AID 1148); conditions: higher = more signal;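 also: score merges 667nm spot fluorescence with signal-to-noise for antibody binding to printed compounds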
Torsin-1A (Homo sapiens) [8] = target: Torsin-1A (Homo sapiens) (UniProt O14656); experiment: torsin A binders from cell lysate, primary screen, small-molecule microarray, wild-type, 635/667 nm (AID 1149); conditions: COS7 hTOR1A-WT lysate, 635 nm fluorescence, higher = more signal
Torsin-1A (Homo sapiens) [9] = target: Torsin-1A (Homo sapiens) (UniProt O14656); experiment: small-molecule binders of mutant TOR1A in lysate, primary screen, cell lysate, small-molecule microarray, COS7 lysate, 635/667 nm fluorescence (AID 1150); conditions: COS7 hTOR1A mutant lysate, 635 nm fluorescence, higher = more signal;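 also: score pools 667 nm emission and signal to noise measuring lysate protein binding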
[10] = tested on: Sonic hedgehog protein (Shh); experiment: small-molecule binders of Shh protein, primary screen, biochemical, small-molecule microarray, 635/667 nm fluorescence (AID 1151); conditions: small-molecule microarray binding, 635 nm fluorescence; higher = more signal;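 also: Shh protein binding to compounds spotted on small-molecule microarray slides; score combines spot fluorescence intensity with signal-to-noise across triplicate slides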
[11] = E. coli DRC41 culture turbidity changes, primary screen, E. coli filamentation inducer project, strain DRC41, OD650, 48 h (AID 1152);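 also: E. coli MC1000 strain DRC41 lacking acrAB efflux pump and sulA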; conditions: E. coli DRC41 (acrAB sulA), higher = more signal, called active from +8 up or from −8 down
[12] = small-molecule binders of probe aLefty1, primary screen, biochemical, small-molecule microarray, 635/667 nm fluorescence (AID 1153); conditions: higher = more signal;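 also: score merges spot fluorescence with signal-to-noise ratio from the scanned slide images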
[13] = PSAC antagonists in infected red cells, primary screen, cell-based, P. falciparum Indochina, OD700, 1 h (AID 1154); conditions: P. falciparum Indochina infected RBC osmotic lysis, higher = more signal, called active from +8 up or from −8 down
[14] = PSAC antagonists in infected red cells, primary screen, cell-based, P. falciparum Indochina, OD700, 2 h (AID 1155);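 also: lysis reports solute entry through the parasite surface anion channel PSAC; channel blockers reduce lysis of infected cells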; conditions: P. falciparum Indochina infected erythrocytes, osmotic lysis OD700; higher = more signal, called active from +8 up or from −8 down
[15] = osmotic lysis modulators in infected erythrocytes, primary screen, PSAC antagonist project, cell-based, P. falciparum Indochina, OD700, 3 h (AID 1156); conditions: higher = more signal, called active from +8 up or from −8 down
[16] = PSAC antagonists in infected red cells, primary screen, cell-based, P. falciparum Indochina, OD700, 18 h (AID 1157); conditions: P. falciparum Indochina infected erythrocytes, osmotic lysis OD700, 18 h; higher = more signal, called active from +8 up or from −8 down
[17] = modulators of S6 phosphorylation in cells, primary screen, cell-based, A549, cytoblot, luminescence, serum-stimulated (AID 1158); conditions: A549 phospho-S6 cytoblot, 5 h, higher = more signal;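 also: serum-stimulated A549 lung adenocarcinoma cells; signal is phosphorylated S6 detected by cytoblot immunostaining with HRP secondary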
[18] = target: NADPH oxidase 2 (Homo sapiens) (UniProt P04839); experiment: NOX2-dependent H2O2 signal modulators, primary screen, NOX inhibitor project, cell-based, HEK293-NOX2, PMA-stimulated, Amplex Red fluorescence (AID 1159); conditions: 45 min, higher = more signal, called active from +8 up or from −8 down; also: test concentration not given here
[19] = target: NADPH oxidase 4 (Homo sapiens) (UniProt Q9NPH5); experiment: NOX4-dependent H2O2 signal modulators, primary screen, NOX inhibitor project, cell-based, HEK293-NOX4, tetracycline-induced, Amplex Red fluorescence (AID 1160); conditions: 45 min, higher = more signal, called active from +8 up or from −8 down
[20] = target: NADPH oxidase 5 (Homo sapiens) (UniProt Q96PH1); experiment: NOX5-dependent H2O2 signal modulators, primary screen, NOX inhibitor project, cell-based, HEK293-NOX5, Amplex Red fluorescence (AID 1161); conditions: HEK293-NOX5, ionomycin, 45 min, higher = more signal
Chain of NADPH oxidase 5 (Homo sapiens) (Q96PH1 whole entry, looked up): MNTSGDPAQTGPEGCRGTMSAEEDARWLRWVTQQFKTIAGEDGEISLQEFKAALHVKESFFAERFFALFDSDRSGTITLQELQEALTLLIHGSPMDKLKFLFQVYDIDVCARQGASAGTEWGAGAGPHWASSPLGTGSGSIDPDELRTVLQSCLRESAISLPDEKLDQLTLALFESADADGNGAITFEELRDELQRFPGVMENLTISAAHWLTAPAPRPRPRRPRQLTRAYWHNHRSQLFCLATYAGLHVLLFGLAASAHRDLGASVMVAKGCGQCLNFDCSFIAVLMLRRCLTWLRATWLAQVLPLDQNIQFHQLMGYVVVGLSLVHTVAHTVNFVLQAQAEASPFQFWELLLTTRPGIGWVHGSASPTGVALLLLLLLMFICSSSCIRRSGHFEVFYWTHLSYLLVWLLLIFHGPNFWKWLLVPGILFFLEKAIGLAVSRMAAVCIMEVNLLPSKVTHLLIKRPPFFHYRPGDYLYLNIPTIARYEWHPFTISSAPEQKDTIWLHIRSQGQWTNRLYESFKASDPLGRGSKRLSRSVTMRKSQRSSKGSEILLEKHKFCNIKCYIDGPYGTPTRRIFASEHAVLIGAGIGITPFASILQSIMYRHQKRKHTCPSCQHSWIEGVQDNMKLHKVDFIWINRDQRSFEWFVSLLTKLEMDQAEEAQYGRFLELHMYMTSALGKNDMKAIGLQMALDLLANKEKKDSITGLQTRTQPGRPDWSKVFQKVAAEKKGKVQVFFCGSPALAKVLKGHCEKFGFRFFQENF

Chain of NADPH oxidase 4 (Homo sapiens) (Q9NPH5 whole entry, looked up): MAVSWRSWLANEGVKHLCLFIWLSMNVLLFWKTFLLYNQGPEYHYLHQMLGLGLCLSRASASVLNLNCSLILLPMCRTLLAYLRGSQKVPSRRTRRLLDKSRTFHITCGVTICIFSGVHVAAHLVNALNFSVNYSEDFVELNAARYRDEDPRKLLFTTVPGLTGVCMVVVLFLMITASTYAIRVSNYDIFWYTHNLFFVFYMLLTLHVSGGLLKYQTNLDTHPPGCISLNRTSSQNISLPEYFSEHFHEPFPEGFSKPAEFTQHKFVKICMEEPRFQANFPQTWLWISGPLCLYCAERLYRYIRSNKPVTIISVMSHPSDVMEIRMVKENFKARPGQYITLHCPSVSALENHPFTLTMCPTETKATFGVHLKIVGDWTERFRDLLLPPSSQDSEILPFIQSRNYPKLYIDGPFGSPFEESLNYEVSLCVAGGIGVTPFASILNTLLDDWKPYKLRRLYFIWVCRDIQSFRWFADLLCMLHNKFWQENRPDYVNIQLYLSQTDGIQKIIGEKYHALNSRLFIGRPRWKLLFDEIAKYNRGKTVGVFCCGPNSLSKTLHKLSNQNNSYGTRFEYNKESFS
Chain of NADPH oxidase 2 (Homo sapiens) (P04839 whole entry, looked up): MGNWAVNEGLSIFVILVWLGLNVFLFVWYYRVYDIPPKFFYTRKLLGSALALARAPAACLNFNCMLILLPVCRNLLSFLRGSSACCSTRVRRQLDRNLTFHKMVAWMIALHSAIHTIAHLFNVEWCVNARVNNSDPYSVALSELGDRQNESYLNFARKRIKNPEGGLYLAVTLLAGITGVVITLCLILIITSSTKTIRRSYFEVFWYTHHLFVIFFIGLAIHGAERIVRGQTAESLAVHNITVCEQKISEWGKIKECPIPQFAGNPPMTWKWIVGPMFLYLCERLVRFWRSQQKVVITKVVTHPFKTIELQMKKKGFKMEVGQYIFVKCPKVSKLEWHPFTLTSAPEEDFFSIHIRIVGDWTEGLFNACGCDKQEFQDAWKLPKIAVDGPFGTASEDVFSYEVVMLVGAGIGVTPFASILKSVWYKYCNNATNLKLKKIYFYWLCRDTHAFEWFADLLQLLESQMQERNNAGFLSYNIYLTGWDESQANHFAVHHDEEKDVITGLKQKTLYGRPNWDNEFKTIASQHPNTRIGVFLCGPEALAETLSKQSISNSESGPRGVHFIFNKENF
Chain of Streptavidin (Streptomyces avidinii) (P22629 whole entry, looked up): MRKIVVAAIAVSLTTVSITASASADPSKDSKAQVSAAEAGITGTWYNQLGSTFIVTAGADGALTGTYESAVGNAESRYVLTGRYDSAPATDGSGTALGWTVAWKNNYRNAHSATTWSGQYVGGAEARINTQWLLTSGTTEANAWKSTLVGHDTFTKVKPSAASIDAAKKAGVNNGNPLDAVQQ
Chain of Torsin-1A (Homo sapiens) (O14656 whole entry, looked up): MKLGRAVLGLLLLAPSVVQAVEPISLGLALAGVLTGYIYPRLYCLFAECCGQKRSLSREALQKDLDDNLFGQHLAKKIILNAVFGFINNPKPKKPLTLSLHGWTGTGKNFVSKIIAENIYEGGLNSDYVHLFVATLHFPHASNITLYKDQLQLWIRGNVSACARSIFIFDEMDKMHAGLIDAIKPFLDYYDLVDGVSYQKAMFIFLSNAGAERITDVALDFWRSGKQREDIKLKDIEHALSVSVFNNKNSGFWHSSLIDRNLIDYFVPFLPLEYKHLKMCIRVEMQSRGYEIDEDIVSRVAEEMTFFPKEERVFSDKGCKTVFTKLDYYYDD

SMILES | composite z-score [1] | z-score [2] | z-score [3] | z-score [4] | z-score [5] | composite z-score [6] | composite z-score [7] | composite z-score (Torsin-1A (Homo sapiens) [8]) | composite z-score (Torsin-1A (Homo sapiens) [9]) | composite z-score [10] | z-score [11] | composite z-score [12] | z-score [13] | z-score [14] | z-score [15] | z-score [16] | z-score [17] | z-score [18] | z-score [19] | z-score [20]
C[C@@H]1ON(c2ccc(I)cc2)[C@H](c2ccc(OC(=O)OC(C)(C)C)cc2)[C@H]1C(=O)N1C(=O)OC[C@H]1Cc1ccccc1 | 0.0472 | -1.32 (inactive) | -0.829 (inactive) | -0.415 (inactive) | -0.642 (inactive) | 0.573 | -0.0468 | 0.0475 | 0.624 | 0.639 | 2.67 (inactive) | -0.191 | 0.789 (inactive) | -0.474 (inactive) | 0.546 (inactive) | -1.73 (inactive) | 1.5 | -5.57 (inactive) | 0.237 (inactive) | 1.39
C=CCNC(=O)[C@H]1[C@@H]2C(=O)O[C@@H](c3ccccc3)[C@@H](c3ccccc3)N2[C@@H](c2ccc(OCCO)cc2)[C@]12C(=O)Nc1ccc(C#CCNC(N)=O)cc12 | 0.314 | -0.384 (inactive) | -0.78 (inactive) | 0.559 (inactive) | 0.123 (inactive) | 0.756 | 0.0857 | 0.207 | 0.125 | 1.61 | -0.0661 (inactive) | 0.0809 | 2.59 (inactive) | 1.36 (inactive) | 1.42 (inactive) | 0.563 (inactive) | 0.326 | 1.91 (inactive) | 0.286 (inactive) | -0.621
C=CCC(OC(C)=O)[C@@H]1[C@@H](N(Cc2cccc3ccccc23)C(=O)Cc2ccc(F)cc2)c2cc(OCCCO)ccc2N1C(=O)c1ccc(-c2ccccc2)cc1 (stereo not given in full) | 0.364 | -0.227 (inactive) | -0.169 (inactive) | 1.44 (inactive) | 0.429 (inactive) | -0.153 | 0.066 | 0.143 | 0.102 | 0.246 | 0.341 (inactive) | 0.0184 | 0.616 (inactive) | 0.743 (inactive) | -0.402 (inactive) | -0.278 (inactive) | -0.18 | 0.227 (inactive) | 0.795 (inactive) | 1.77
O=c1cccc(-c2ccc(F)cc2)o1 | 0.0405 | 0.0779 (inactive) | -0.291 (inactive) | -0.433 (inactive) | 1.01 (inactive) | 0.386 | 0.179 | 0.309 | 0.0586 | 0.559 | -0.527 (inactive) | 0.0367 | 1.74 (inactive) | 0.624 (inactive) | -0.099 (inactive) | 0.832 (inactive) | -0.387 | 0.227 (inactive) | -1.19 (inactive) | -0.184
CCOC(=O)C[C@H]1[C@H](OC(=O)c2ccc(-c3ccccc3)cc2)[C@@H](NC(=O)CC(C)C)c2cc(OCCCO)ccc2N1C(=O)c1ccccc1 | 0.121 | -0.092 (inactive) | 0.0804 (inactive) | 0.469 (inactive) | -0.375 (inactive) | 0.216 | -0.0963 | -0.477 | 0.289 | 1.03 | -0.674 (inactive) | 0.113 | 1.18 (inactive) | 0.389 (inactive) | -0.0732 (inactive) | 0.336 (inactive) | 0.574 | 0.403 (inactive) | -0.742 (inactive) | 1.74
CN1C(=O)C2C=CC(C(O)c3cc(C(F)(F)F)cc(C(F)(F)F)c3)N(Nc3ccccc3)C2C1=O (stereo not given) | -0.253 | -0.73 (inactive) | 0.329 (inactive) | 0.626 (inactive) | -0.0455 (inactive) | 0.0416 | -0.128 | -1.74 | 1.13 | -0.145 | -1.07 (inactive) | 0.0341 | 0.277 (inactive) | 0.301 (inactive) | -0.753 (inactive) | 0.797 (inactive) | -0.77 | -1.59 (inactive) | -4.95 (inactive) | -1.99
COc1ccc([Si](C)(C)[C@@H]2[C@@H](CC(=O)N3Cc4ccccc4C[C@H]3CO)O[C@]3(C(=O)N(Cc4ccc(N5CCC5=O)cc4)c4ccccc43)[C@H]2C)cc1 | 0.159 | -3.32 (inactive) | -1.1 (inactive) | 0.409 (inactive) | -0.448 (inactive) | 0.673 | -0.167 | -0.191 | 0.585 | 1.74 | 0.238 (inactive) | 0.0253 | 5.02 (inactive) | 1.31 (inactive) | 0.538 (inactive) | 1.14 (inactive) | 0.0933 | 0.669 (inactive) | 0.841 (inactive) | 2.36
[N-]=[N+]=NCc1ccccc1[C@@H]1OC(c2ccc(OCCCO)cc2)=N[C@]1(Cc1ccccc1)C(=O)NCCN1CCOCC1 | 0.629 | -2.31 (inactive) | 0.0636 (inactive) | 2.76 (inactive) | -0.808 (inactive) | 0.686 | 0.386 | 0.0739 | 0.818 | 0.0392 | 0.745 (inactive) | 0.345 | 18 (active) | 3.55 (inactive) | 1.97 (inactive) | 1.13 (inactive) | -0.408 | -3.16 (inactive) | 2.14 (inactive) | 0.838
